Rows were chosen to be rich in hits. Some 2.9% of all compounds tested hit in one or more screens of this group.
IP6K1 inhibitor: inhibitors of human IP6K1 | Q92551 | IP6K1 kinase, ADP-Glo luminescence, 2 h; active compounds read low | activity change, % (series mostly up to about 58 µM) | 0.81% of 140,000 active | AID 1645851; in the data active = activity change below about -25%
Target sequence (Q92551 whole entry, looked up): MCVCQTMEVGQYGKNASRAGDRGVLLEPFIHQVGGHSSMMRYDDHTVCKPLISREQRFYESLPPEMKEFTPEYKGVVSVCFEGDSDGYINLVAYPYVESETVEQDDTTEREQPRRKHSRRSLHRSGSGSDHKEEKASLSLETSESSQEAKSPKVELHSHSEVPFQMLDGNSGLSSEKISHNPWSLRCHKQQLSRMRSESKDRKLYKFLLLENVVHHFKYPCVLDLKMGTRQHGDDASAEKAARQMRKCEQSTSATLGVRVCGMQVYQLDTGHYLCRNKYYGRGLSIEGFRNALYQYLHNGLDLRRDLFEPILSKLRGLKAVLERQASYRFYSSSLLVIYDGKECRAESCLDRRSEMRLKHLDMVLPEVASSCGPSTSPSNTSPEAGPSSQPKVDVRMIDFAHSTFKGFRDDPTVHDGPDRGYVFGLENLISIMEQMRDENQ
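ADP-Glo luminescence measures ADP made by human IP6K1 during a 2 h RT reaction with ATP/IP6 (mix at 1.3 mM/130 uM); top library doses 57.5 and 19.1 uM final.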
HEK293 viab: reduces viability of HEK-293 SNCA reporter cells; Potency, µM (highest dose often 57.1 µM), hits mostly cytotoxic; 0.12% of 150,000 active; AID 1671193; HEK-293-SNCA-luc viability, GF-AFC fluorescence, 24 h; also: nearly all actives have a fitted effect of over 30% in size
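Cytotoxicity counterscreen: after 24 h compound treatment of genome-edited SNCA-luciferase HEK-293 cells, live-cell protease substrate GF-AFC read by fluorescence after 30 min; activity scaled between DMSO (0%) and medium-only (-100%), curves Hill-fitted.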
SNCA expr inh: reduces expression of the alpha-synuclein gene | HEK-293 SNCA-luciferase knock-in, luminescence, 24 h | Potency, µM (series often up to 57.2 µM), most hits filed as inhibitors | 0.17% of 140,000 active | AID 1671194; also: nearly all actives have a fitted effect of over 45% in size
KDM5B inh: inhibitors of human KDM5B histone demethylase | Q9UGL1 | KDM5B demethylase, FDH-coupled NADH fluorescence (FDH is formaldehyde dehydrogenase) | Potency, µM (titrated, usually from 57.7 µM), most hits filed as inhibitors | 2.6% of 220,000 active; also: nearly all actives have a fitted effect of over 70% in size
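Compound dilutions met 200 nM (final) KDM5BΔAP for 10 min at room temperature before substrate addition. The substrate mix held 12.5 µM H3K4me3 with cofactors 25 µM α-ketoglutarate and 50 µM Fe²⁺. NADH signal gain over 30 min defined activity.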
A number is an active result; [ ] = remark or other dose. Unless noted, calls follow the shape of the dose curve; as a rule, active = well fitted curve in the direction sought with a large enough effect; inconclusive = small, poorly fitted or top-dose-only effect, or another doubt; inactive = no such curve, though single readings can be large; an effect the other way counts as inactive or inconclusive.

`COc1ccc(OC2CCN(C3CCCC3)CC2)c(C(=O)NCCCN2CCCC2=O)c1` gave IP6K1 inhibitor inactive, HEK293 viab inactive, SNCA expr inh inactive and KDM5B inh 32µM.
CCOc1cc(/C=C/C(=O)c2ccc(C#N)cc2)cc(Cl)c1OC was read as KDM5B inh inactive.
Screening CCn1ccnc1CN1CCCC12CCN(c1ccc(C(F)(F)F)cn1)CC2 returned IP6K1 inhibitor inactive, HEK293 viab inactive, SNCA expr inh inactive and KDM5B inh 20µM.
`O=C(c1cccs1)N1CC[C@@H]2COCCN(Cc3cccnc3)[C@@H]2C1` gave IP6K1 inhibitor inactive, HEK293 viab inactive, SNCA expr inh inactive and KDM5B inh inactive.
Screening C=CC(C)(O)CC/C=C(\C)COC1O[C@H](CO)[C@@H](O)[C@H](O)[C@H]1O (some centres undefined) returned IP6K1 inhibitor -34 and HEK293 viab inconclusive.
`Cc1nc(SC(C)c2ccc(F)c(Cl)c2)sc1CC(N)=O` (centres undefined) gave KDM5B inh inactive.
`CC(C)[S+](=O)([O-])N1CCN(c2cc(Cl)ncn2)C(=O)C1` gave IP6K1 inhibitor inactive, HEK293 viab inactive, SNCA expr inh inactive and KDM5B inh inactive.
`Fc1ccc(Cc2nc3nccc(-c4ccsc4)n3n2)cc1` gave IP6K1 inhibitor inactive, HEK293 viab inactive, SNCA expr inh inactive and KDM5B inh 25µM.
Screening COCC(=O)N1CCN(c2nc3ncccc3o2)CC1 returned IP6K1 inhibitor inactive, HEK293 viab inactive, SNCA expr inh inactive and KDM5B inh 32µM.
`Cc1ccc(NC(=O)C2CCCN(c3cnc4nccnc4c3)C2)cc1Cl` (centres undefined) gave IP6K1 inhibitor inactive, HEK293 viab inactive, SNCA expr inh inactive and KDM5B inh inactive.
For O=C(CSc1nc(=O)[nH]c2c1CCC2)Nc1cccc(C(F)(F)F)c1 the results were KDM5B inh inactive.
Screening CC(C)NC(=O)C1CCCN(c2nc3ncccc3o2)C1 (centres undefined) returned IP6K1 inhibitor inactive, HEK293 viab inactive, SNCA expr inh inactive and KDM5B inh 20µM.
COCCNC(=O)c1ccc2nnc(-c3cncc(Cl)c3)n2c1 was read as IP6K1 inhibitor inactive, HEK293 viab inactive, SNCA expr inh inactive and KDM5B inh 100µM.
Cn1cc(-c2cccc(CCOc3cnc4c(ccn4CC(=O)O)c3)c2)cn1 was read as IP6K1 inhibitor inactive, HEK293 viab inactive, SNCA expr inh inactive and KDM5B inh 40µM.
`CCOC(=O)c1nn(Cc2ccc(OC)cc2)c2c1CN(C(=O)c1ccc3nc[nH]c3c1)CC2` gave IP6K1 inhibitor inactive, HEK293 viab inactive, SNCA expr inh inactive and KDM5B inh 32µM.
Screening CC(C)Cc1cc(CNc2nccc(-c3cc(C(=O)O)ccn3)n2)no1 returned IP6K1 inhibitor inactive, HEK293 viab inactive, SNCA expr inh inactive and KDM5B inh 31.6µM.
`O=C(CSc1nnc(-c2ccc(Cl)cc2)o1)c1ccc([N+](=O)[O-])cc1` gave IP6K1 inhibitor inactive, HEK293 viab inactive, SNCA expr inh inactive and KDM5B inh inactive.
Screening CC(C)C[C@@H]1N[C@H](C(=O)O)Cc2cn(Cc3nccn3C)c3cccc1c23 returned IP6K1 inhibitor inactive, HEK293 viab inactive, SNCA expr inh inactive and KDM5B inh 32µM.
For Cc1ccc(-n2c(C3CCN(C(=O)c4cccc(C(F)(F)F)c4)CC3)n[nH]c2=O)cc1 the results were IP6K1 inhibitor inactive, HEK293 viab inactive, SNCA expr inh inactive and KDM5B inh inactive.
Cc1cc(C)nc(N2CCN(C(=O)C3CCN(CC(N)=O)CC3)CC2)n1 was read as IP6K1 inhibitor inactive, HEK293 viab inactive, SNCA expr inh inconclusive and KDM5B inh 28µM.
Screening Cc1cccc(CN2CCCC3(CCN(C(=O)Cc4cccnc4)C3)C2=O)c1 (centres undefined) returned IP6K1 inhibitor inactive, HEK293 viab inactive, SNCA expr inh inactive and KDM5B inh inactive.
Screening Cc1cn2nc(C(=O)NCc3ccc(Br)cc3)cc2c(N2CCCC2)n1 returned IP6K1 inhibitor inactive, HEK293 viab inactive, SNCA expr inh inactive and KDM5B inh 28µM.
For COCCCNC(=O)c1cn2ccnc(-c3ccc(OC)cc3)c2n1 the results were IP6K1 inhibitor inactive, HEK293 viab inactive, SNCA expr inh inactive and KDM5B inh 25.1µM.
CN(C)C(=O)c1ccc2cc[nH]c2n1 was read as IP6K1 inhibitor inactive, HEK293 viab inconclusive, SNCA expr inh inconclusive and KDM5B inh 126µM.
Screening O=C(NCc1ccccc1)c1nc2c(o1)CCN(Cc1ccc(F)cc1F)CC2 returned IP6K1 inhibitor inactive, HEK293 viab inactive, SNCA expr inh inactive and KDM5B inh inconclusive.
Screening COCCNC(=O)C1(C)CN(C)Cc2ccc(Nc3ccccc3)nc21 (centres undefined) returned IP6K1 inhibitor inactive, HEK293 viab inactive, SNCA expr inh inactive and KDM5B inh inactive.
Screening O=C(O)Cn1ccc2cc(OCCc3cccc(-c4cncnc4)c3)cnc21 returned IP6K1 inhibitor inactive, HEK293 viab inactive, SNCA expr inh inactive and KDM5B inh 28µM.
C[C@@H]1CN(C(=O)c2ccc3c(c2)NC(C)(COCC2CC2)CO3)C[C@H](C)O1 (some centres undefined) was read as IP6K1 inhibitor inactive, HEK293 viab inactive, SNCA expr inh inactive and KDM5B inh inactive.
`COc1ccc2[nH]c3c(c2c1)CCNC31CCN(C(=O)C2CC=CC2)CC1` gave IP6K1 inhibitor inactive, HEK293 viab inactive[12.5 µM], SNCA expr inh inactive and KDM5B inh 22µM.
COc1ccc(C(=O)NCc2nnc3ccc(-c4ccc(C)c(C)c4)nn23)cc1 was read as IP6K1 inhibitor inactive, HEK293 viab inactive, SNCA expr inh inactive and KDM5B inh 20µM.
`CCN(CC)Cc1ccc2c(c1)CN(C(=O)c1cccc(F)c1)CCO2` gave IP6K1 inhibitor inactive, HEK293 viab inactive, SNCA expr inh inactive and KDM5B inh inactive.
CCc1ccc(CNC(=O)c2cc3c(N4CCCC4)nc(C)cn3n2)cc1 was read as IP6K1 inhibitor inactive, HEK293 viab inactive, SNCA expr inh inactive and KDM5B inh 25µM.
`c1csc(-c2nc3nccc(-c4ccsc4)n3n2)c1` gave IP6K1 inhibitor inactive, HEK293 viab inactive, SNCA expr inh inactive and KDM5B inh inconclusive.
For COc1ccc(-c2nc(CSc3ccc(S(=O)(=O)N4CCCCC4)cn3)no2)cc1 the results were KDM5B inh inactive.
For CCCn1cc(-c2ccncc2)cc1C(=O)NCc1cccc(F)c1 the results were IP6K1 inhibitor inactive, HEK293 viab inactive, SNCA expr inh inactive and KDM5B inh 25µM.

Screens deposited in PubChem BioAssay by National Center for Advancing Translational Sciences (NCATS).
